Laboratory results taken from PubChem BioAssay.
The source made the active and inactive calls.

Experiments:
[1] = tested on: PRMT1 (protein arginine N-methyltransferase 1); test: small molecules binding arginine methyltransferase PRMT1 – biochemical, small-molecule microarray, 635 nm fluorescence, primary screen (AID 1088); conditions: higher = more signal;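 note: binding of Prmt1 protein to compounds spotted on small-molecule microarray slides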
[2] = growth effects on S. cerevisiae YJM789 – YJM789 clinical isolate, OD600, 24 h, basal, primary screen (AID 1089); conditions: higher = more signal, called active from +8 up or from −8 down;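 note: growth of clinical yeast isolate S. cerevisiae YJM 789 seeded 1000 cells per well; test concentration not given here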
[3] = S. pombe growth modifiers, basal conditions – strain 972, OD600, 24 h, no modulator, primary screen (AID 1090);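 note: basal condition with compound alone and no growth modifier present; test concentration not given here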; conditions: S. pombe 972 growth, higher = more signal, called active from +8 up or from −8 down
[4] = budding yeast growth modifiers under rapamycin – strain BY4716, OD600, 96 h, primary screen (AID 1091); note: test concentration not given here; conditions: S. cerevisiae BY4716 + rapamycin, higher = more signal, called active from +8 up or from −8 down
[5] = target: Torsin-1A-interacting protein 2 (Homo sapiens) (UniProt Q8NFQ8); test: small molecules binding lysate-expressed LULL1 – cell lysate, human LULL1 lysate, 635/667 nm fluorescence, primary screen (AID 1092); conditions: small-molecule microarray, hLULL1 lysate binding, 635 nm fluorescence; higher = more signal;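 note: probe is lysate of COS7 cells overexpressing human LULL1; score merges per-feature 667 nm fluorescence with signal-to-noise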
[6] = optical density change of DRC41 E. coli – strain DRC41, OD650, 24 h, E. coli filamentation project, primary screen (AID 1093);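 note: MC1000 strain lacking acrAB efflux and sulA so SOS filamentation is blocked; test concentration not given here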; conditions: E. coli DRC41 growth, higher = more signal, called active from +8 up or from −8 down
[7] = probe aLefty2 binding to arrayed compounds – biochemical, biotinylated probe, 635/667 nm fluorescence, primary screen (AID 1094); conditions: small-molecule microarray, higher = more signal;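 note: score merges spot fluorescence near 667 nm with spot signal-to-noise ratio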
[8] = tested on: Noggin (protein binding on small-molecule microarray); test: small molecules binding Noggin protein – biochemical, 635/667 nm fluorescence, primary screen (AID 1095); conditions: 635 nm fluorescence, higher = more signal;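 note: score merges 667 nm feature fluorescence with signal to noise over triplicate slides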
[9] = target: Neurogenic locus notch homolog protein 3 (Homo sapiens) (UniProt Q9UM47); test: small molecules binding NOTCH3 protein – biochemical, 635/667 nm fluorescence, primary screen (AID 1096); conditions: small-molecule microarray, 635 nm fluorescence, higher = more signal
[10] = probe aEGFR binding to arrayed compounds – biochemical, biotinylated probe, 635/667 nm fluorescence, primary screen (AID 1097); conditions: small-molecule microarray, higher = more signal;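 note: probe is a biotinylated anti-EGFR antibody binding compounds printed on slides; score combines fluorescence near 667 nm and signal to noise of each spot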
[11] = tested on: Plasmodium falciparum Sir2 (PF13_0152, Sir2A); test: Plasmodium falciparum Sir2A binding compounds – biochemical, small-molecule microarray, 635 nm fluorescence, primary screen (AID 1098); conditions: fluorescence 635 nm, higher = more signal;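 note: score merges spot fluorescence intensity with its signal-to-noise ratio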
[12] = probe aDKK1 binding to arrayed compounds – biochemical, biotinylated probe, 635/667 nm fluorescence, primary screen (AID 1099); conditions: small-molecule microarray, higher = more signal;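 note: score merges 667nm spot fluorescence with signal to noise across triplicate slides; reference of the scale not given here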
[13] = probe aCHRDL2 binding to arrayed compounds – biochemical, biotinylated probe, 635/667 nm fluorescence, primary screen (AID 1100); conditions: small-molecule microarray, higher = more signal
[14] = change in splice reporter luminescence, either direction, cell-based, HEK293, spliceosome inhibition project, primary screen (AID 1101); conditions: HEK293 splicing luciferase reporter, 24 h, higher = more signal, called active from +8 up or from −8 down;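 note: HEK293 cells carrying a splicing-competent luciferase reporter gene; test concentration not given here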
[15] = target: Fibroblast growth factor 10 (Homo sapiens) (UniProt O15520); test: compounds binding fibroblast growth factor 10 – biochemical, small-molecule microarray, 635 nm fluorescence, primary screen (AID 1102); conditions: FGF10 binding, fluorescence 635 nm, higher = more signal
[16] = tested on: glycogen synthase kinase-3 (GSK3A per assay name; protocol says GSK3B); test: compounds binding glycogen synthase kinase-3 – biochemical, small-molecule microarray, 635 nm fluorescence, GSK3A, primary screen (AID 1103); conditions: fluorescence 635 nm, higher = more signal; note: the record names both GSK3A and GSK3B
[17] = target: Epidermal growth factor receptor (Homo sapiens) (UniProt P00533); test: compounds binding epidermal growth factor receptor – biochemical, small-molecule microarray, 635 nm fluorescence, primary screen (AID 1104); conditions: EGFR binding, higher = more signal;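 note: score merges 667 nm emission intensity with spot signal to noise over triplicate slides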
[18] = target: Follistatin-related protein 3 (Homo sapiens) (UniProt O95633); test: compounds binding follistatin-related protein 3 – biochemical, small-molecule microarray, 635 nm fluorescence, primary screen (AID 1105); conditions: FSTL3 binding, higher = more signal;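 note: score merges emission near 667 nm and signal to noise per printed spot across three slides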
[19] = target: Dickkopf-related protein 1 (Homo sapiens) (UniProt O94907); test: small molecules binding DKK1 protein – biochemical, small-molecule microarray, 635 nm fluorescence scan, primary screen (AID 1106); conditions: higher = more signal;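 note: score merges emission near 667 nm with signal to noise over three replicate slides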
[20] = tested on: Inhibin beta A chain (activin A); test: small molecules binding activin A – biochemical, small-molecule microarray, 635 nm fluorescence scan, primary screen (AID 1107); conditions: INHBA, higher = more signal;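 note: mouse activin A protein probed at 4.33 µg/mL on printed slides; score merges bound-protein fluorescence near 667 nm with spot signal-to-noise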

Epidermal growth factor receptor (Homo sapiens), sequence (P00533 whole entry, looked up): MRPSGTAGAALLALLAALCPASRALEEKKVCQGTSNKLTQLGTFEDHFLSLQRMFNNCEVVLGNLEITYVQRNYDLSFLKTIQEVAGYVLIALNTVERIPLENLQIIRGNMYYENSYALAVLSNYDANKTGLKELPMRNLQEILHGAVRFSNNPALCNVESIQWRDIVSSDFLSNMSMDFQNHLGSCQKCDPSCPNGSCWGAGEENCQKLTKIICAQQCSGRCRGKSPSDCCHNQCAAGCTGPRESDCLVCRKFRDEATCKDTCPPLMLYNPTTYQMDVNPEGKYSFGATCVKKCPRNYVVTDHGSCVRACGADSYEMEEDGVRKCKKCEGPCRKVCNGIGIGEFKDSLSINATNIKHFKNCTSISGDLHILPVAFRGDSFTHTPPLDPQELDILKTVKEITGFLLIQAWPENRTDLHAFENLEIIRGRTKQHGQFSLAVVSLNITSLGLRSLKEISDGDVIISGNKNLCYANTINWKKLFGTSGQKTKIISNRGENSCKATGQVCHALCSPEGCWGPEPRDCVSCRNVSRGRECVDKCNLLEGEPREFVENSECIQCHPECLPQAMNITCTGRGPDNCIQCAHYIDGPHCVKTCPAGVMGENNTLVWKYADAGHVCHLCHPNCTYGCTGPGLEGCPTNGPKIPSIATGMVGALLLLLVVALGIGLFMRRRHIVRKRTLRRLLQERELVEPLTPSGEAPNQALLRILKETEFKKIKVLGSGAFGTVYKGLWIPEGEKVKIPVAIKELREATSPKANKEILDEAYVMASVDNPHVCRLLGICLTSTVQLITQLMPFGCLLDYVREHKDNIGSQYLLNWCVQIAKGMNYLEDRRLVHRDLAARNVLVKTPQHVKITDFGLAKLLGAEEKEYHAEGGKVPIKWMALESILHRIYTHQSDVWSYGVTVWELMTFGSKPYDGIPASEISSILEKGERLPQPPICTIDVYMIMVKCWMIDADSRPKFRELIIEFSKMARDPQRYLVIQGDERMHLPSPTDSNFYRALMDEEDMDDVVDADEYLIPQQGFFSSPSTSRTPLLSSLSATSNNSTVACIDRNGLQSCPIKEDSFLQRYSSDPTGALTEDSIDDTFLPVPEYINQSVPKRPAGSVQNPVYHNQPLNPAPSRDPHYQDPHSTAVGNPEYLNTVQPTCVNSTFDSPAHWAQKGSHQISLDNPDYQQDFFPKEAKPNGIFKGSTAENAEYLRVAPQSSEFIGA
Follistatin-related protein 3 (Homo sapiens), sequence (O95633 whole entry, looked up): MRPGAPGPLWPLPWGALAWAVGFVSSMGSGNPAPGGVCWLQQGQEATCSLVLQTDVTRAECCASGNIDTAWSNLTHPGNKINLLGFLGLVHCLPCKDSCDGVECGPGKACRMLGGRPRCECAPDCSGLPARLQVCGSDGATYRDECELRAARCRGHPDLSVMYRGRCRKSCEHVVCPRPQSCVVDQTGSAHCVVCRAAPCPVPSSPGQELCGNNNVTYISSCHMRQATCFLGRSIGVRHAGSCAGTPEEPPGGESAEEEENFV
Neurogenic locus notch homolog protein 3 (Homo sapiens), sequence (Q9UM47 whole entry, looked up): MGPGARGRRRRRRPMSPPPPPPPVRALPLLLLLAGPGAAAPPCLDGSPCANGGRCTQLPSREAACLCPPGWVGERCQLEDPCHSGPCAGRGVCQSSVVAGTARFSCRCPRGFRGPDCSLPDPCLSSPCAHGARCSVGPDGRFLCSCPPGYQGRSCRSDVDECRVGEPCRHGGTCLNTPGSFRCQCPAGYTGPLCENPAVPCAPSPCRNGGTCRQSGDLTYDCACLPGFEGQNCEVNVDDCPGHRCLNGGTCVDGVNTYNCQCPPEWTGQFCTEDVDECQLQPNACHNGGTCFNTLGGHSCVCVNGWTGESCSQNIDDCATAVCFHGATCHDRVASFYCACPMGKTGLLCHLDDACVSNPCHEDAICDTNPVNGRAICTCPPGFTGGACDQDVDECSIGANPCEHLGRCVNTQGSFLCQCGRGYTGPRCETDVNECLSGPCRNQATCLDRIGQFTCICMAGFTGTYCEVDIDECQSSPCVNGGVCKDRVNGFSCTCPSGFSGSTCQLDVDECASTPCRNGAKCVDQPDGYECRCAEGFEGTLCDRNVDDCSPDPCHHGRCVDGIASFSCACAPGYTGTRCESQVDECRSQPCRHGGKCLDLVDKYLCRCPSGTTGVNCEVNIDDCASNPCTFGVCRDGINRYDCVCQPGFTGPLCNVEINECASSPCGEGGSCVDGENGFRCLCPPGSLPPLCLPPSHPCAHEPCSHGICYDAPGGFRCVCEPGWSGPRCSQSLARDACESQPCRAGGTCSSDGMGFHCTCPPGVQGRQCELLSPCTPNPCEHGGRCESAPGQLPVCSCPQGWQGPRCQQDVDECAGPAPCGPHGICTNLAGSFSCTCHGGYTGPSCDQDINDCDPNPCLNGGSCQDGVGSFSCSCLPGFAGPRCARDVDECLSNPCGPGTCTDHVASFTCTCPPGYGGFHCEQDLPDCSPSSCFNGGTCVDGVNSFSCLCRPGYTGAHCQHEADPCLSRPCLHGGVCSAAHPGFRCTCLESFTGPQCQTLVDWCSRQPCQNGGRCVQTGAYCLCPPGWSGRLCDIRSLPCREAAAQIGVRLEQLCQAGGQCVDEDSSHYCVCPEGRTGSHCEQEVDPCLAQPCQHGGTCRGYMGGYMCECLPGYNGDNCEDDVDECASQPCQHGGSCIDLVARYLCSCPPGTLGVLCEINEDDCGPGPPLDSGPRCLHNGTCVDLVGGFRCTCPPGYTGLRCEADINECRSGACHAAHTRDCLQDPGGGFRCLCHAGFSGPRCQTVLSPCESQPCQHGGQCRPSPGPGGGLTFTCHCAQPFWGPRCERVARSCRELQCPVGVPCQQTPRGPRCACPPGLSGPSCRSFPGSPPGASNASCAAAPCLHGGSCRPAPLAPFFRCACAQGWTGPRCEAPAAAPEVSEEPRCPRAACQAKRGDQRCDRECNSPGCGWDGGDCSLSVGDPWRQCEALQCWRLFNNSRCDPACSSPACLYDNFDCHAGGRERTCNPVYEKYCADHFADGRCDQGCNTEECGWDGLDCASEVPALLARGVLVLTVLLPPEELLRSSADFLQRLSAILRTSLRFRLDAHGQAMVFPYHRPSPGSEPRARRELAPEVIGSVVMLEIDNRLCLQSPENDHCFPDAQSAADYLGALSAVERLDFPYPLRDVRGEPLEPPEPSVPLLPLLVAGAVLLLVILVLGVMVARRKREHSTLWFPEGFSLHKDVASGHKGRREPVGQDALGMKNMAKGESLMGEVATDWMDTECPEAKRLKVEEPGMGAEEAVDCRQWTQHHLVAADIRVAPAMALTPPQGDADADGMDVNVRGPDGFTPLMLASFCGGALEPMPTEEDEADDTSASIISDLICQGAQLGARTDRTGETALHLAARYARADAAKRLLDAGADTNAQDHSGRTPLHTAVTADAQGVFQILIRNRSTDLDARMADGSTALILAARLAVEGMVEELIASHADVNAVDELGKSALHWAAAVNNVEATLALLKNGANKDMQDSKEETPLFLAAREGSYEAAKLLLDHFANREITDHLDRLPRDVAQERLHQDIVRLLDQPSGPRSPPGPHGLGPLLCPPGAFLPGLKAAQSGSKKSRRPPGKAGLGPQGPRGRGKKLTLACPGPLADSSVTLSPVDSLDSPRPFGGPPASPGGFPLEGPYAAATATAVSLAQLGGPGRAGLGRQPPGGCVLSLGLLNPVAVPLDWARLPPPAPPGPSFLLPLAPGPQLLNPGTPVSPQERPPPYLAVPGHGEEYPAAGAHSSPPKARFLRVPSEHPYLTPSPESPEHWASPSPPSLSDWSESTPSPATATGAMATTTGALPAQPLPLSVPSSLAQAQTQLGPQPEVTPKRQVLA
Torsin-1A-interacting protein 2 (Homo sapiens), sequence (Q8NFQ8 whole entry, looked up): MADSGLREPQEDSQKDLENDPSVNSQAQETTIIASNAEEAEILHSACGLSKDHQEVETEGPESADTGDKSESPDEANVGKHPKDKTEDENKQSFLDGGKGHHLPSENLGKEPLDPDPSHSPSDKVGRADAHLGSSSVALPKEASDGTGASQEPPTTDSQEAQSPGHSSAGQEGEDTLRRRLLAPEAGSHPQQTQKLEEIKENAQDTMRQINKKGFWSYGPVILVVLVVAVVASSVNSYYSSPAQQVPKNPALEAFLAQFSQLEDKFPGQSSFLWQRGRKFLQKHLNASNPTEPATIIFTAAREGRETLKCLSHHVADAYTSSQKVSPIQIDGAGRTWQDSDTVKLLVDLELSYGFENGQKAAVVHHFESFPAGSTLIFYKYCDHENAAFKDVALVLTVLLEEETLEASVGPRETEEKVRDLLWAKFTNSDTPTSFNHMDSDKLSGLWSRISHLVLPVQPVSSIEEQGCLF
Fibroblast growth factor 10 (Homo sapiens), sequence (O15520 whole entry, looked up): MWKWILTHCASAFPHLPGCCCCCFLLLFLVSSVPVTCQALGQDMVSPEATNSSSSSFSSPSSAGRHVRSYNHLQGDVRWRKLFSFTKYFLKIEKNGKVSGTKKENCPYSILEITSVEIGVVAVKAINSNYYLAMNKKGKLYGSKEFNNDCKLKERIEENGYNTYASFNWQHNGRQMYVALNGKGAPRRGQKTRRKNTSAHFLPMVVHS
Dickkopf-related protein 1 (Homo sapiens), sequence (O94907 whole entry, looked up): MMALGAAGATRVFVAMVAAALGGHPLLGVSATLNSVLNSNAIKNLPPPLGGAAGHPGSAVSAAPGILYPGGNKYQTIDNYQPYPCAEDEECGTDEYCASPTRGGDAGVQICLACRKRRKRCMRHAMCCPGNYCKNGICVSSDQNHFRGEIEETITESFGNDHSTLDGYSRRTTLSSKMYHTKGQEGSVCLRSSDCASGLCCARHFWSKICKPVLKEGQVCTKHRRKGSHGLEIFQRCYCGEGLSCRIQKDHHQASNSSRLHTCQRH

SMILES	composite z-score [1]	z-score [2]	z-score [3]	z-score [4]	composite z-score [5]	z-score [6]	composite z-score [7]	composite z-score [8]	composite z-score [9]	composite z-score [10]	composite z-score [11]	composite z-score [12]	composite z-score [13]	z-score [14]	composite z-score [15]	composite z-score [16]	composite z-score [17]	composite z-score [18]	composite z-score [19]	composite z-score [20]
CN1C(=O)C2C=CC(C(O)c3cccs3)N(N(c3ccccc3)c3ccccc3)C2C1=O (stereo not given)	1.2	1 (inactive)	0.881 (inactive)	0.571 (inactive)	2.62	-0.874 (inactive)	0.0453	0.0625	0.932	-0.17	0.82	0.0508	0.66	2.04 (inactive)	0.347	0.347	-0.665	0.602	-0.351	1.27
CCCCCN1CC=CC23O[C@@H]4/C=C\CCCOC(=O)C4[C@H]2C(=O)N(CCO)[C@@H]3C1=O (stereo not given in full)	-0.0525	-0.402 (inactive)	-1.15 (inactive)	-1.46 (inactive)	3.42	3.22 (inactive)	-0.134	0.486	-0.285	-0.0987	1.14	-0.132	0.107	-1.83 (inactive)	-0.412	0.45	-0.356	-0.338	-0.0986	1.14
C[N+](C)(C)CCCC[C@@H]1NC(=O)[C@H]2C[C@@H](C(=O)NCCCCCN)[C@@H](c3ccc(O)cc3)N2C1=O	1.54	-0.407 (inactive)	-2.01 (inactive)	-1.2 (inactive)	3.06	-0.162 (inactive)	0.0829	1.57	1.11	0.152	0.977	0.876	0.863	0.127 (inactive)	1.53	1.34	0.243	0.58	0.89	0.617
COC(=O)C(CC#Cc1ccc2c(c1)[C@]1(C(=O)N2)[C@H](c2ccc(OCCO)cc2)N2[C@H](c3ccccc3)[C@H](c3ccccc3)OC(=O)[C@H]2[C@@H]1C(N)=O)C(=O)OC	1.06	1.76 (inactive)	1.23 (inactive)	6.23 (inactive)	2.03	-0.0446 (inactive)	-0.134	0.122	0.0497	-0.19	1.01	-0.201	0.669	0.373 (inactive)	-0.122	-0.0277	-0.69	0.025	-0.531	0.161
C=CCNC(=O)[C@H]1[C@@H]2C(=O)O[C@@H](c3ccccc3)[C@@H](c3ccccc3)N2[C@@H](c2ccc(OCCO)cc2)[C@]12C(=O)Nc1ccc(C#Cc3ccc(OC)cc3)cc12	1.56	3.23 (inactive)	2.1 (inactive)	5.57 (inactive)	2.75	0.741 (inactive)	0.326	1.27	1.11	0.166	1.34	0.626	0.632	-0.258 (inactive)	1.23	1.33	0.486	1.17	0.736	-0.274
COc1cccc(C)c1NC(=O)O[C@H]1[C@H](OC(=O)Nc2ccccc2)[C@@H](OC(=O)Nc2ccccc2)[C@@H](OC)O[C@@H]1CO	1.56	1.52 (inactive)	0.176 (inactive)	4.1 (inactive)	3.36	-0.93 (inactive)	0.0321	0.902	1.12	0.0182	1.5	0.266	0.553	0.449 (inactive)	1.34	0.927	0.191	1.48	0.474	0.525
CCN1C(=O)C2CC(=O)C3C(CN(S(=O)(=O)c4ccc(C)cc4)C3c3ccc(C)cc3)C2C1=O (stereo not given)	0.751	-0.01 (inactive)	0.616 (inactive)	0.627 (inactive)	2.75	0.398 (inactive)	-0.0176	-0.841	0.627	-0.0089	0.959	0.972	0.882	-0.106 (inactive)	0.193	0.338	-0.483	-0.167	-0.295	1.15
O=C/C=C/c1ccc(-c2ccccc2)cc1	-0.645	-25.4 (active)	-19.9 (active)	-5.08 (inactive)	-0.7	-0.168 (inactive)	-0.103	-0.339	-0.586	-0.15	-0.821	-0.241	0.149	-1.04 (inactive)	0.141	-0.1	0.005	0.0445	-0.14	1.1
COC(=O)C(CC#Cc1ccc2c(c1)[C@]1(C(=O)N2)[C@H](C(N)=O)[C@H]2C(=O)O[C@H](c3ccccc3)[C@H](c3ccccc3)N2[C@@H]1c1ccccc1OCCO)C(=O)OC	1.56	2.79 (inactive)	0.943 (inactive)	5.37 (inactive)	3.13	1.12 (inactive)	-0.075	0.877	0.576	0.0167	1.39	-0.109	0.567	1.09 (inactive)	0.785	1.15	-0.0452	0.385	-0.151	-0.278
